# FEN1 inh = human FEN1 inhibition. Recombinant FEN1 flap cleavage, fluorescence, 15 min. Potency, µM (titrated, usually from 114 µM), inactives show at the highest dose activity change, negative = inhibition, actives largely listed as inhibitors. 390,000 tested, 0.35% active. AID 588795; note: nearly all actives have a fitted effect of over 65% in size
# Target sequence (P39748 whole entry, looked up): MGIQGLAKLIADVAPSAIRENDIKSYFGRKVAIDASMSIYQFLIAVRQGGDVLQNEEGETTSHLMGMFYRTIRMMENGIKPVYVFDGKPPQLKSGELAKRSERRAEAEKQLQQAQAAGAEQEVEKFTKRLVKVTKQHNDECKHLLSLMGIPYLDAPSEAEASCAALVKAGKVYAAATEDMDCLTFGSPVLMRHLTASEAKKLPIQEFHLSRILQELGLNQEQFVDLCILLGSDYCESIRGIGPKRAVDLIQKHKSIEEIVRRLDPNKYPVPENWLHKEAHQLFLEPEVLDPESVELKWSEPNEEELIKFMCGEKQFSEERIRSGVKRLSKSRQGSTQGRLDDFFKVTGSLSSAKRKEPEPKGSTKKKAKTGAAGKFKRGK
#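 Steps: FEN1 (10 nM) dispensed; compound added by pin tool; 15 min at room temperature; substrate added to 50 nM final; reads at 0 min and 15 min; data normalized and fitted (four-parameter Hill).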
# RECQ1 helicase = blocks DNA unwinding by human RECQ1; Potency, µM (series often up to 57.3 µM), without a hit: at the highest dose activity, negative = inhibition, hits mostly inhibitors; RECQ1 DNA unwinding, red fluorescence kinetic read; P46063; 240,000 tested, 0.54% active;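 note: plate controls were vehicle for no effect and no enzyme for full effect; nearly all actives have a fitted effect of over 30% in size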
#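 RECQ1T1 50 nM; forked duplex (20 bp + 30-nt ss tails) 200 nM, ATP 2 mM final; pH 8.0, 2 mM MgCl2, 2.5 ug/ml poly(dI-dC); 15 min compound preincubation; discontinuous kinetic read over 2 h at RT.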
# BLM helicase inh = inhibitors of human Bloom syndrome helicase BLM; P54132; recombinant BLM DNA unwinding, fluorescence dequenching; Potency, µM (titrated, usually from 56.1 µM), without a hit: top-dose activity change, negative = inhibition, usual class: inhibitors; 350,000 tested, 0.2% active; AID 2528;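 note: plate controls were vehicle for no effect and no enzyme for full effect; nearly all actives have a fitted effect of over 35% in size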
# WRN helicase inh = blocks human WRN helicase | Q14191 | WRN helicase unwinding, fluorescent forked duplex, kinetic | Potency, µM (series often up to 114 µM), inactives show top-dose activity change, negative = inhibition, most hits filed as inhibitors | 360,000 tested, 0.46% active; note: nearly all actives have a fitted effect of over 55% in size
#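 Screening of the MLSMR collection measured strand separation of a quenched forked DNA duplex (100 nM) by 20 nM WRN with 2 mM ATP, all final. Compounds were preincubated with enzyme 15 min at room temperature.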
# APE1 inh-1 = inhibitors of human APE1 endonuclease; recombinant APE1, TAMRA/BHQ-2 abasic DNA cleavage fluorescence; 350,000 tested, 0.35% active; AID 2517; Potency, µM (highest dose often 65.8 µM), for the others: at the highest dose activity change, negative = inhibition, actives largely listed as inhibitors; P27695;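 note: plate controls were vehicle for no effect and reference inhibitor for full effect; nearly all actives have a fitted effect of over 55% in size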
#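 Substrate: short duplex with […] THF abasic site, 5'-TAMRA and 3'-BHQ-2, 50 nM final. APE1 at 0.75 nM, preincubated 15 min RT with compound. Fluorescence increase from first to third read measured activity.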
# DNA dye displace = DNA dye displacement counter-screen activity | shares compounds with APE1 inh-1 | DNA fluorescent dye displacement counterscreen, fluorescence | Potency, µM (doses to about 28.5 µM), for inactives: at the highest dose activity change, negative = inhibition, most hits filed as inhibitors | 480 tested, 7% active | AID 2564;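 note: loss of thiazole orange fluorescence as the dye is displaced from duplex DNA; 0% = ThO with dsDNA and no compound and -100% = ThO without dsDNA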
# Endo IV inh = blocks E. coli endonuclease IV DNA cleavage | shares compounds with APE1 inh-1 | E. coli Endo IV, fluorogenic AP-site DNA cleavage | Potency, µM (doses to about 27.1 µM), without a hit: at the top dose activity change, negative = inhibition, hits mostly inhibitors | 560 tested, 4% active;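 note: plate controls were uninhibited enzyme wells for no effect and no enzyme buffer wells for full effect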
# APE1 inh-2 = APE1 (human) endonuclease inhibition, confirmation; shares compounds with APE1 inh-1; purified APE1, fluorogenic abasic-site DNA cleavage; Potency, µM (top dose mostly 57.1 µM), without a hit: at the top dose activity change, negative = inhibition, actives largely listed as inhibitors; 750 tested, 44% active; AID 2572; note: nearly all actives have a fitted effect of over 30% in size
# APE1 FP = compounds that displace a DNA probe from human APE1; shares compounds with APE1 inh-1; APE1 binding to TAMRA-labelled double-stranded DNA, fluorescence polarization displacement; Potency, µM (doses to about 28.5 µM), without a hit: at the top dose activity, negative = inhibition, most hits filed as inhibitors; 480 tested, 7% active; AID 2573
# Starred values were filed as active, the others as inactive; i = inactive; ? = inconclusive; . = no result given; [ ] = remark or other dose. An excerpt weighted towards active compounds, which were near 0.87% of everything screened. Calls come from the whole dose curve; as a rule, active = well fitted curve in the direction sought with a large enough effect; inconclusive = small, poorly fitted or top-dose-only effect, or another doubt; inactive = no such curve, though single readings can be large; an effect the other way counts as inactive or inconclusive. Unless noted, % is set by controls: 0 for no effect and ±100 for the full control effect; potency is the fitted concentration of half-maximal effect.
SMILES,FEN1 inh,RECQ1 helicase,BLM helicase inh,WRN helicase inh,APE1 inh-1,Endo IV inh,APE1 inh-2,others
COc1ccc(Cl)cc1NC(=O)CN(C)CC(=O)Nc1ccccc1-c1ccccc1,10%,-19%,-11%,-1%,?,.,.,
COc1cc2nc(Cl)nc(N3CCN(C)CC3)c2cc1OC,.,-2%,3%,.,2%,.,.,
COc1cccc(/C=N/NC(=S)NC2CC3CCC2C3)c1OC (centres undefined),-16%,-5%,-7%,-4%,0.56µM*,-5%,-9%[24.4 µM],DNA dye displace=3%;APE1 FP=?
COc1ccc(OCc2cc(C(=O)O)c(C)o2)cc1,.,13%,5%,.,25µM*,.,40µM*,
CCOc1ccc(C2C3=C(CCCC3=O)Nc3ccc4ncccc4c32)cc1 (centres undefined),0%,-15%,-4%,-11%,8%,.,.,
CC1OC(OCC2OC(Oc3c(-c4ccc(O)cc4)oc4cc(O)cc(O)c4c3=O)C(O)C(O)C2O)C(O)C(O)C1O (centres undefined),?,?,-19%,?,3.5µM*,0%,3.2µM*,DNA dye displace=?;APE1 FP=-1%
CCCCCn1c(CCCNC(=O)c2ccccc2)nc2ccccc21,-8%,.,-1%,.,.,.,.,
CCOc1ccccc1CNC(=O)c1ccc2c(c1)sc1nc(-c3cccc(OC)c3)cn12,-10%,.,-2%,.,.,.,.,
Nc1ccc(C(=O)Nc2ccc(Nc3ccncc3)cc2)cc1,-8%,0%,4%,2%,?,.,.,
O=S(=O)(NC1CCCCC1)c1cccc(-c2nnc(-c3ccccc3)o2)c1,-10%,i,-5%,-4%,?,-6%,-4%[24.4 µM],DNA dye displace=1%;APE1 FP=-10%
COc1cc(/C=C(\C#N)C(=O)c2ccc(O)c(O)c2)cc(I)c1O,3.5µM*,0.89µM*,.,1.2µM*,6µM*,-16%[57.1 µM],?,
CC[C@@H](C)CCCCC(=O)N[C@H](CCN)C(=O)N[C@@H](C(=O)N[C@H](CCN)C(=O)N[C@@H]1CCNC(=O)C([C@@H](C)O)NC(=O)[C@@H](CCN)NC(=O)[C@@H](CCN)NC(=O)[C@@H](CC(C)C)NC(=O)[C@@H](Cc2ccccc2)NC(=O)[C@@H](CCN)NC1=O)[C@@H](C)O (some centres undefined),.,.,.,.,5%,.,.,
C[N+](C)(C)CC(O)CC(=O)[O-] (centres undefined),.,.,.,.,-1%,.,.,
CCc1ccc(-n2c(SCC(=O)N3CCC(C(=O)O)CC3)nnc2-c2ccncc2)cc1,7%,i,0%,0%,0%,.,.,
CCCn1c(N)c(C(=O)CSc2nnc(-c3c[nH]c4ccccc34)n2C2CC2)c(=O)[nH]c1=O,7%,.,.,-18%,5%,.,.,
O=C(NN=C1c2ccccc2-c2ccccc21)c1ccccc1,-3%,?,55%,-9%,13µM*,.,-28%,
CCOc1ccc(N(C)c2ccc(/C=C3/SC(=S)NC3=O)cc2)cc1,?,.,-8%,?,-14%,.,.,
O=C(CSc1cn(CC(=O)N2CCCCC2)c2ccccc12)NCc1ccc(F)cc1,-10%,.,0%,.,.,.,.,
CC1(C)C(=O)N(CC(=O)Nc2cccc(F)c2)c2ccc(S(=O)(=O)N3CCCCC3)cc21,-19%,.,-10%,.,.,.,.,
CC(C)(C)n1ncc2c(=O)n(Cc3ccc(OC(F)(F)F)cc3)cnc21,-23%,.,.,.,3%,.,.,
CCOC(=O)N1CCN(C(=O)c2c(O)c3cccc4c3n(c2=O)CC4)CC1,-1%,1%,-1%,4%,40µM*,2%,-10%[24.4 µM],DNA dye displace=-14%;APE1 FP=-1%

# High-throughput results: PubChem BioAssay, National Center for Advancing Translational Sciences (NCATS)
